Laboratory results as given in PubChem BioAssay (NCI).
This is part of a sample that, as a whole, favours compounds with a hit. Of some 79,000 tested, about 15% had one in any assay. Activity calls are given as the source filed them. No stated cut-off is given here; in the data, active means growth inhibition above about 70%; inactive means the rest.

Legend:
[1] = NCI Yeast Anticancer Drug Screen. Data for the rad52 strain (AID 147);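 further: 0% = growth of vehicle-treated control cultures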; details: S. cerevisiae rad52 mutant growth inhibition, hits give high values
Outline: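 Growth of repair-deficient yeast cells was compared between compound-treated and vehicle-treated cultures to give percent inhibition.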

[2] = NCI Yeast Anticancer Drug Screen. Data for the wt1 strain (AID 149);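 further: 0% = growth of vehicle-treated wt1 cultures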; details: S. cerevisiae wt1 strain (SPY 50644) growth inhibition, hits give high values
Outline: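 wt1 strain grown with compound or vehicle; inhibition taken from the growth difference.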

[3] = NCI Yeast Anticancer Drug Screen. Data for the rad50EPP+ strain (AID 151);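 further: 0% = growth of vehicle-treated control cultures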; details: S. cerevisiae rad50 mutant strain, hits give high values
Outline: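 Measured: growth inhibition of rad50EPP+ yeast. Reference: vehicle-treated controls. Screen uses strains with defined genetic alterations in DNA damage repair or cell cycle control.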

[4] = NCI Yeast Anticancer Drug Screen. Data for the mgt1 strain (AID 153); details: S. cerevisiae mgt1 mutant growth inhibition, hits give high values
Outline: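 Compounds were applied to mgt1 mutant yeast, and growth was then compared against vehicle-treated control cultures to give percent inhibition.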

[5] = NCI Yeast Anticancer Drug Screen. Data for the rad50 strain (AID 155);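 further: 0% = growth of vehicle-only cultures of the same strain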; details: S. cerevisiae rad50 strain growth inhibition, hits give high values
Outline: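 DNA repair mutant yeast, compound exposure, growth read-out; inhibition is taken relative to vehicle.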

[6] = NCI Yeast Anticancer Drug Screen. Data for the mec2-1 strain (AID 157); details: S. cerevisiae mec2-1 strain, hits give high values
Outline: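 Compounds were applied to mec2-1 yeast cells. Their growth was then compared with that of vehicle-treated cultures to give growth inhibition.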

[7] = NCI Yeast Anticancer Drug Screen. Data for the rad14 strain (AID 159);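 further: 0% = growth of vehicle-treated control cultures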; details: S. cerevisiae rad14 strain growth inhibition, hits give high values
Outline: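 DNA repair-defective yeast, compound-exposed; % growth inhibition derived by comparison with vehicle-treated controls.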

[8] = NCI Yeast Anticancer Drug Screen. Data for the sgs1 mgt1 strain (AID 161);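 further: 0% = growth of cultures given vehicle only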; details: S. cerevisiae sgs1 mgt1 strain, hits give high values
Outline: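 This yeast growth screen uses a strain with defined DNA-repair lesions; compound-treated growth is compared with vehicle-treated growth.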

[9] = NCI Yeast Anticancer Drug Screen. Data for the CLN2oe strain (AID 163);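 further: 0% = growth of vehicle-only control cultures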; details: S. cerevisiae CLN2oe strain, hits give high values
Outline: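 Cells of an engineered yeast line with disturbed cell-cycle regulation are treated with compound. Inhibition of growth is then calculated relative to the vehicle-treated reference.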

[10] = NCI Yeast Anticancer Drug Screen. Data for the cln2 rad14 strain (AID 165);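 further: 0% = growth equal to vehicle treated cultures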; details: S. cerevisiae cln2 rad14 strain, hits give high values
Outline: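 Strain: cln2 rad14 yeast, altered in cell cycle control and DNA damage repair. Read-out: growth inhibition vs vehicle.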

[11] = NCI Yeast Anticancer Drug Screen. Data for the bub3 strain (AID 167); details: S. cerevisiae bub3 mutant strain, hits give high values
Outline: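 In this screen, a yeast mutant lacking normal mitotic checkpoint function is challenged with compound. Relative growth versus vehicle gives the inhibition value.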

[12] = NCI Yeast Anticancer Drug Screen. Data for the mlh1 strain (AID 171);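 further: 0% = growth of vehicle-treated control cultures of the same strain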; details: S. cerevisiae mlh1 strain growth inhibition, hits give high values
Outline: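 Test agents were incubated with yeast bearing a defined DNA damage repair or cell cycle control alteration; values are growth inhibition normalised to vehicle-treated cultures.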

[13] = NCI Yeast Anticancer Drug Screen. Data for the mlh1 rad18 strain (AID 175); details: S. cerevisiae mlh1 rad18 strain growth inhibition, hits give high values
Outline: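 A repair-deficient yeast strain is exposed to test compound, and growth is scored relative to vehicle-treated controls.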

[14] = NCI Yeast Anticancer Drug Screen. Data for the rad18 strain (AID 177); details: S. cerevisiae rad18 mutant growth inhibition, hits give high values
Outline: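 DNA-repair-defective yeast; compound treatment; growth inhibition scored against vehicle.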

[15] = NCI Yeast Anticancer Drug Screen. Data for the sgs1 strain (AID 173);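 further: 0% = growth of vehicle-only control cultures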; details: S. cerevisiae sgs1 mutant, hits give high values
Outline: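 Strain with an altered DNA repair or cell cycle pathway exposed to compound. Growth then measured. Value = inhibition versus vehicle control.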

[16] = at 5.0 µM (retest, dose inferred, filed as 0.5)
[17] = at 50.0 µM (retest, dose inferred, filed as 5.0)

Measured: growth inhibition

O=[N+]([O-])c1cn[n+]([O-])c2ccccc12
inactive: [1]; at 1.2 µM 33% | [1]; at 3.7 µM 59% | [2]; at 1.2 µM 0% | [2]; at 3.7 µM 16% | [2]; at 11.0 µM 34% | [3]; at 1.2 µM 61% | [4]; at 1.2 µM 10% | [4]; at 3.7 µM -5% | [4]; at 11.0 µM 33% | [5]; at 1.2 µM 14% | [5]; at 3.7 µM 58% | [5]; [16] 25% | [6]; at 1.2 µM 17% | [6]; at 3.7 µM 10% | [6]; [16] -31% | [6]; at 11.0 µM 52% | [7]; at 1.2 µM 21% | [7]; at 3.7 µM 43% | [8]; [16] 38% | [9]; at 1.2 µM 0% | [9]; at 3.7 µM 11% | [9]; at 11.0 µM 14% | [10]; [16] 7% | [11]; at 1.2 µM -1% | [11]; at 3.7 µM -12% | [11]; [16] -28% | [11]; at 11.0 µM 0% | [12]; at 1.2 µM 10% | [12]; at 3.7 µM 6% | [12]; at 11.0 µM 39% | [13]; [16] 38%
active: [1]; at 11.0 µM 90% | [1]; at 33.0 µM 97% | [1]; at 100.0 µM 99% | [2]; at 33.0 µM 93% | [2]; at 100.0 µM 99% | [3]; at 3.7 µM 90% | [3]; at 11.0 µM 96% | [3]; at 33.0 µM 99% | [3]; at 100.0 µM 100% | [4]; at 33.0 µM 99% | [4]; at 100.0 µM 99% | [5]; at 11.0 µM 85% | [5]; at 33.0 µM 97% | [5]; [17] 97% | [5]; at 50.0 µM 89.3% | [5]; at 100.0 µM 99% | [6]; at 33.0 µM 97% | [6]; [17] 99% | [6]; at 50.0 µM 91.8% | [6]; at 100.0 µM 99% | [7]; at 11.0 µM 91% | [7]; at 33.0 µM 99% | [7]; at 100.0 µM 99% | [8]; [17] 99% | [8]; at 50.0 µM 90.3% | [9]; at 33.0 µM 84% | [9]; at 100.0 µM 99% | [10]; [17] 98% | [10]; at 50.0 µM 92% | [11]; at 33.0 µM 99% | [11]; [17] 99% | [11]; at 50.0 µM 89.5% | [11]; at 100.0 µM 99% | [12]; at 33.0 µM 95% | [12]; at 100.0 µM 99% | [13]; [17] 97% | [13]; at 50.0 µM 92% | [14]; at 1.2 µM 92% | [14]; at 3.7 µM 93% | [14]; at 11.0 µM 95% | [14]; at 33.0 µM 98% | [14]; at 100.0 µM 99%

COc1cccc(C(NC2=NCCC=N2)c2cc3c(cc2O)OCO3)c1O (stereo unspecified)
active: [5]; [17] 72% | [8]; [17] 77% | [8]; at 50.0 µM 72.3% | [11]; [17] 73% | [13]; [17] 72%
inactive: [1]; at 1.2 µM -1% | [1]; at 3.7 µM 2% | [1]; at 11.0 µM 21% | [1]; at 33.0 µM 56% | [1]; at 100.0 µM 66% | [2]; at 1.2 µM -2% | [2]; at 3.7 µM -4% | [2]; at 11.0 µM 2% | [2]; at 33.0 µM 5% | [2]; at 100.0 µM 8% | [3]; at 1.2 µM -9% | [3]; at 3.7 µM -9% | [3]; at 11.0 µM -4% | [3]; at 33.0 µM 6% | [3]; at 100.0 µM 9% | [4]; at 1.2 µM -1% | [4]; at 3.7 µM -5% | [4]; at 11.0 µM 12% | [4]; at 33.0 µM -22% | [4]; at 100.0 µM 10% | [5]; at 1.2 µM -1% | [5]; at 3.7 µM -1% | [5]; [16] -11% | [5]; at 11.0 µM -36% | [5]; at 33.0 µM 26% | [5]; at 50.0 µM 41.8% | [5]; at 100.0 µM 39% | [6]; at 1.2 µM 1% | [6]; at 3.7 µM -3% | [6]; [16] -20% | [6]; at 11.0 µM 7% | [6]; at 33.0 µM 15% | [6]; [17] 61% | [6]; at 50.0 µM 23.6% | [6]; at 100.0 µM 22% | [7]; at 1.2 µM 6% | [7]; at 3.7 µM 5% | [7]; at 11.0 µM 8% | [7]; at 33.0 µM 12% | [7]; at 100.0 µM 29% | [8]; [16] -47% | [9]; at 1.2 µM -2% | [9]; at 3.7 µM -8% | [9]; at 11.0 µM -1% | [9]; at 33.0 µM 4% | [9]; at 100.0 µM 21% | [10]; [16] 26% | [10]; [17] 13% | [10]; at 50.0 µM 44.6% | [11]; at 1.2 µM -9% | [11]; at 3.7 µM -3% | [11]; [16] -57% | [11]; at 11.0 µM -3% | [11]; at 33.0 µM -1% | [11]; at 50.0 µM 37.5% | [11]; at 100.0 µM 5% | [12]; at 1.2 µM -4% | [12]; at 3.7 µM -3% | [12]; at 11.0 µM 2% | [12]; at 33.0 µM 3% | [12]; at 100.0 µM 4% | [15]; at 1.2 µM 4% | [15]; at 3.7 µM 6% | [15]; at 11.0 µM 21% | [15]; at 33.0 µM 46% | [15]; at 100.0 µM 57% | [13]; [16] -31% | [13]; at 50.0 µM 49.2% | [14]; at 1.2 µM -2% | [14]; at 3.7 µM 0% | [14]; at 11.0 µM 9% | [14]; at 33.0 µM 23% | [14]; at 100.0 µM 56%
